# Results as given in the supplement of paper PMC8728848.
# Many of the other results were omitted from the sample, so the strongest signals are more common in it than they were.
# What was measured:
# Assay in all cases: glycan array binding signal (z-score within array); higher = stronger binding
# Details in all cases: glycan notation: IUPAC condensed, linker removed
# [1] = target: GlcNAc(b1-2)[GlcNAc(b1-4)]Man(a1-3)[GlcNAc(b1-2)Man(a1-6)]Man(b1-4)GlcNAc(b1-4)GlcNAc
# In short: (§1)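 The binding signal is a Z-score computed within each array. Data were drawn from 3228 arrays in the Consortium for Functional Glycomics database, restricted to those with a known protein sequence. Scores were averaged over arrays of the same protein sequence at different concentrations or buffers, and over linkers, and negative values can be taken as non-binding.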
# [2] = target: GlcNAc(b1-3)Gal(b1-4)GlcNAc(b1-3)Gal(b1-4)GlcNAc(b1-3)GalNAc
# In short: as §1
# [3] = target: Man(a1-2)Man(a1-2)Man(a1-3)Man
# In short: as §1
# [4] = target: Man(a1-2)Man(a1-2)Man(a1-3)[Man(a1-2)Man(a1-3)[Man(a1-2)Man(a1-6)]Man(a1-6)]Man(b1-4)GlcNAc(b1-4)GlcNAc
# In short: as §1
# [5] = target: Man(a1-2)Man(a1-2)Man(a1-3)[Man(a1-2)Man(a1-6)[Man(a1-3)]Man(a1-6)]Man(b1-4)GlcNAc(b1-4)GlcNAc
# In short: as §1
# [6] = target: Man(a1-2)Man(a1-3)[Man(a1-3)[Man(a1-6)]Man(a1-6)]Man(b1-4)GlcNAc(b1-4)GlcNAc
# In short: as §1
# [7] = target: Man(a1-2)Man(a1-3)[Man(a1-6)]Man(a1-6)[Man(a1-2)Man(a1-3)]Man(b1-4)GlcNAc(b1-4)GlcNAc
# In short: as §1
# [8] = target: Man(a1-2)Man(a1-6)[Man(a1-3)]Man(a1-6)[Man(a1-2)Man(a1-2)Man(a1-3)]Man(b1-4)GlcNAc(b1-4)GlcNAc
# In short: as §1
# [9] = target: Man(a1-3)[Man(a1-6)]Man(a1-6)[Man(a1-2)Man(a1-3)]Man(b1-4)GlcNAc(b1-4)GlcNAc
# In short: as §1
# [10] = target: Man(a1-3)[Man(a1-6)]Man(a1-6)[Man(a1-3)]Man(b1-4)GlcNAc(b1-4)GlcNAc
# In short: as §1
# [11] = target: Man(a1-3)[Man(a1-6)]Man(b1-4)GlcNAc(b1-4)GlcNAc
# In short: as §1
# [12] = target: Neu5Ac(a2-3)Gal(b1-4)GlcNAc(b1-2)Man(a1-3)[GlcNAc(b1-4)][Neu5Ac(a2-3)Gal(b1-4)GlcNAc(b1-2)Man(a1-6)]Man(b1-4)GlcNAc(b1-4)GlcNAc
# In short: as §1
# [13] = target: Neu5Ac(a2-3)Gal(b1-4)GlcNAc(b1-3)[Neu5Ac(a2-3)Gal(b1-4)GlcNAc(b1-6)]GalNAc
# In short: as §1
# [14] = target: Neu5Ac(a2-3)Gal(b1-4)[Fuc(a1-3)]GlcNAc(b1-6)[Gal(b1-3)]GalNAc
# In short: as §1
# [15] = target: Neu5Ac(a2-3)Gal6S(b1-4)GlcNAc
# In short: as §1
# [16] = target: Neu5Ac(a2-3)[GalNAc(b1-4)]Gal(b1-4)GlcNAc
# In short: as §1
# [17] = target: Neu5Ac(a2-6)Gal(b1-4)GlcNAc
# In short: as §1
# [18] = target: Neu5Ac(a2-6)Gal(b1-4)GlcNAc(b1-3)Gal(b1-4)GlcNAc(b1-2)Man(a1-3)[Neu5Ac(a2-6)Gal(b1-4)GlcNAc(b1-3)Gal(b1-4)GlcNAc(b1-2)Man(a1-6)]GalNAc
# In short: as §1
# [19] = target: Neu5Ac(a2-6)Gal(b1-4)GlcNAc(b1-6)[Gal(b1-3)GlcNAc(b1-3)]Gal(b1-4)Glc
# In short: as §1
# [20] = target: Neu5Ac(a2-8)Neu5Ac(a2-3)[Gal(b1-3)GalNAc(b1-4)]Gal(b1-4)Glc
# In short: as §1
# [21] = target: Neu5Ac(a2-8)Neu5Ac(a2-8)Neu5Ac(a2-8)Neu5Ac(a2-3)[GalNAc(b1-4)]Gal(b1-4)Glc
# In short: as §1
# [22] = target: Neu5Gc(a2-3)Gal(b1-4)GlcNAc(b1-3)Gal(b1-4)GlcNAc(b1-2)Man(a1-3)[Neu5Gc(a2-3)Gal(b1-4)GlcNAc(b1-3)Gal(b1-4)GlcNAc(b1-2)Man(a1-6)]Man(b1-4)GlcNAc(b1-4)GlcNAc
# In short: as §1
# [23] = target: Neu5Gc(a2-3)Gal(b1-4)[Fuc(a1-3)]GlcNAc
# In short: as §1
# [24] = target: Neu5Gc(a2-8)Neu5Gc(a2-3)Gal(b1-4)GlcNAc
# In short: as §1
binder,measurement,setting,value
"Nictaba (Nicotiana tabacum), Q94EW1 (protein) MQGQWIAARDLSITWVDNPQYWTWKTVDPNIEVAELRRVAWLDIYGKIETKNLIRKTSYAVYLVFKLTDNPRELERATASLRFVNEVAEGAGIEGTTVFISKKKKLPGELGRFPHLRSDGWLEIKLGEFFNNLGEDGEVEMRLMEINDKTWKSGIIVKGFDIRPN",glycan array binding signal (z-score),[1],-0.101
same,glycan array binding signal (z-score),[2],-0.388
same,glycan array binding signal (z-score),[3],-0.29
same,glycan array binding signal (z-score),[4],3.93
same,glycan array binding signal (z-score),[5],4
same,glycan array binding signal (z-score),[6],4.38
same,glycan array binding signal (z-score),[7],4.07
same,glycan array binding signal (z-score),[8],4.83
same,glycan array binding signal (z-score),[9],6.51
same,glycan array binding signal (z-score),[10],4.21
same,glycan array binding signal (z-score),[11],3.44
same,glycan array binding signal (z-score),[12],-0.37
same,glycan array binding signal (z-score),[13],-0.389
same,glycan array binding signal (z-score),[14],-0.249
same,glycan array binding signal (z-score),[15],-0.272
same,glycan array binding signal (z-score),[16],-0.269
same,glycan array binding signal (z-score),[17],-0.276
same,glycan array binding signal (z-score),[18],1.27
same,glycan array binding signal (z-score),[19],-0.387
same,glycan array binding signal (z-score),[20],-0.3
same,glycan array binding signal (z-score),[21],-0.244
same,glycan array binding signal (z-score),[22],0.883
same,glycan array binding signal (z-score),[23],-0.366
same,glycan array binding signal (z-score),[24],-0.388
